{"source": "PubChem BioAssay AID624305", "about": "(National Center for Advancing Translational Sciences (NCATS), 2012)", "note": "Inconclusive results are not listed. A number with no mark means an inactive call. Calls of active or inactive are those of the source. The call rests on the fitted dose curve; in most records, active means well fitted activation curve with a large enough effect; inconclusive means small, poorly fitted or top-dose-only effect; inactive means no such curve, though single readings can be large or run the other way. Potency means the concentration at half of the fitted maximal effect.", "data": [{"test": "qHTS assay for re-activators of p53 using a Luc reporter: Hit Validation; further: nearly all actives have a fitted effect of over 75% in size; on activation: 0% is about no effect", "conditions": "p53-responsive luciferase reporter cells, luminescence, H1299 line expressing heat-sensitive Ala138Val p53; series mostly up to 46.1 µM; activation: at the top concentration", "in_short": "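Hit confirmation with a 1:5 dilution series, at 37 deg C for 24 hrs, in H1299 cells co-expressing temperature-sensitive p53-A138V and p53-responsive luciferase. Nocodazole served as control; luminescence read after 10 min with detection reagent.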", "units": {"activation": "%"}, "values": [{"smiles": "CN(C(=O)NC(=O)C1=C(N2CCOCC2)/C(=C/c2ccccc2)CC1)S(C)(=O)=O", "activation": 32.3}, {"smiles": "O=C(COc1ccccc1Cl)Nc1ccc(Cl)cn1", "Potency": "20.6 µM (active)"}, {"smiles": "C/C(=C\\COc1ccc2ccc(=O)oc2c1)CC[C@@H](O)C(C)(C)O", "activation": 34.9}, {"smiles": "Cc1ccc(C(=O)N2CC(=O)Nc3ccc(F)cc3C2c2ccc(F)cc2)cc1[N+](=O)[O-]", "note": "(stereo not drawn)", "activation": -19.3}, {"smiles": "O=C(COC(=O)c1cn(-c2ccccc2)nc1-c1ccc(F)cc1)Nc1ncc(Cl)cc1Cl", "activation": 21.9}, {"smiles": "Cc1cccc(NC(=O)/C=C/c2ccc([N+](=O)[O-])s2)c1", "activation": -39.1}, {"smiles": "Nc1c(C(=O)c2ccc(Cl)cc2)oc2ccccc12", "activation": -86.5}, {"smiles": "c1ccc(-c2cc3cc4c(cc3cn2)OCO4)cc1", "Potency": "11.6 µM (active)"}, {"smiles": "Cn1cc(Cl)c(C(=O)Nc2nc3ccccc3s2)n1", "Potency": "0.231 µM (active)"}, {"smiles": "Cc1ccsc1C(=O)Nc1ccc2c(c1)OCCO2", "Potency": "0.326 µM (active)"}, {"smiles": "COc1ccc(C(=O)Nc2nnc(C(F)(F)F)s2)cc1", "Potency": "10.3 µM (active)"}, {"smiles": "Cc1ccc(NC(=O)Nc2ccccc2)c(Br)c1", "Potency": "8.2 µM (active)"}, {"smiles": "O=C(/C=C/c1cccs1)Nc1ccc(Br)cn1", "Potency": "1.84 µM (active)"}, {"smiles": "CS(=O)(=O)n1nc(-c2ccc(Cl)cc2)nc1SCc1ccccc1", "Potency": "20.6 µM (active)"}, {"smiles": "O=C(NNC(=O)C1CCCO1)c1ccccc1Cl", "note": "(stereo not drawn)", "activation": -6.25}, {"smiles": "O=C(N/N=C/c1ccccc1O)C1CC(=O)N(c2ccc(Cl)cc2)C1", "note": "(stereo not drawn)", "activation": -78.6}, {"smiles": "O=C(Cc1ccccc1)NCc1ccc(F)cc1", "activation": 34.4}, {"smiles": "COc1ccc(-n2cnc3c(cnn3CCC#N)c2=N)cc1", "activation": 25.5}, {"smiles": "COc1ccc2nc(NC(=O)Nc3ccccc3OC)sc2c1", "Potency": "9.2 µM (active)"}, {"smiles": "Cc1ccc(Nc2nc(N)nc(CSc3nccn3C)n2)cc1", "Potency": "2.31 µM (active)"}, {"smiles": "COc1ccc(S(=O)(=O)NC2CC(C)(C)NC(C)(C)C2)c2ccccc12", "activation": -12}, {"smiles": "COc1cc(OC)cc(C(=O)NNC(=O)c2ccccn2)c1", "activation": -2.08}, {"smiles": "Cc1nn2cc(-c3ccc(-c4ccccc4)cc3)nc2s1", "Potency": "0.184 µM (active)"}, {"smiles": "COc1ccccc1C(=O)CSc1nccn1C", "activation": 31.8}, {"smiles": "Cc1nc2ccccc2nc(C)c1=NOCc1ccccc1Cl", "activation": 4.17}, {"smiles": "COc1cc(N/N=C/c2ccccc2O)ncn1", "Potency": "25.9 µM (active)"}, {"smiles": "O=C(CSc1nnc(-c2ccc(O)cc2)o1)Nc1ccc2c(c1)OCCO2", "Potency": "8.2 µM (active)"}, {"smiles": "Cc1nn(-c2ccccc2)c(N)c1Sc1ccc([N+](=O)[O-])cc1", "activation": 3.12}, {"smiles": "Cc1ccccc1-c1noc(N)c1C#N", "activation": 8.85}, {"smiles": "O=c1cc(-c2ccc3c(c2)OCCO3)oc2ccc(Cl)cc12", "Potency": "0.82 µM (active)"}, {"smiles": "COCCn1c(SCC(=O)c2c(N)n(C3CC3)c(=O)[nH]c2=O)nnc1-c1cccc(C)c1", "activation": -7.81}, {"smiles": "Cc1sc(NC(=O)c2ccc(Cl)s2)c(C(N)=O)c1C", "Potency": "4.11 µM (active)"}, {"smiles": "Cc1noc(C)c1C(=O)OCC(=O)N1CCc2ccccc21", "activation": 12}, {"smiles": "Cc1cc(C)nc(SCC(=O)OCC(=O)Nc2nc3ccccc3s2)n1", "activation": 24}, {"smiles": "O=C(c1cnn(-c2ccccc2)c1)c1ccccc1O", "Potency": "1.46 µM (active)"}, {"smiles": "COc1ccc(N2CCN(CCCNC(=O)C3(S(=O)(=O)c4ccc(Cl)cc4)CC3)CC2)cc1", "activation": -14.1}, {"smiles": "N#C/C(=C/c1cccnc1)c1ccccc1", "activation": -12}, {"smiles": "CCOc1ccc(S(=O)(=O)c2c(C(=O)c3ccc(C)cc3)cnc3cc4c(cc23)OCCO4)cc1", "activation": -37}]}]}
